Most compounds without a hit are left out; they make up all but 3.5% or so of the library.
Pf apPOL inh: Pf-apPOL DNA polymerase inhibition; 210,000 compounds, 0.25% hits; Recombinant Pf-apPOL, molecular beacon fluorescence, 1.5 h; inhibition, % at 10 µM
mHTT CaM bind: disrupts binding of mutant huntingtin to calmodulin. inhibition, % at 15 µM. AlphaScreen His-mHTT/GST-CaM binding, luminescence. P42858. AID 1671202. 190,000 compounds, 3.6% hits;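 note: 0% = both proteins with DMSO and 100% = one protein alone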
* marks the source's active call; other numbers are inactive results; i = inactive; . = no result shown; ! = repeats disagree. Cut-off read from the data, not from the text of the source: active = inhibition above about 50%; inactive = the rest.

SMILES	Pf apPOL inh	mHTT CaM bind
CCNC(=O)N1CCCC(c2cccc(C(=O)N3CCN(C4CCCCC4)CC3)c2)C1 (centres undefined)	-2	-4
O=[N+]([O-])c1cccc(C2Nc3ccccc3-c3nc4ccccc4n32)c1 (centres undefined)	-30	32
CCCCC(=O)NC(c1ccc2c(c1)OCO2)c1cc([N+](=O)[O-])c2cccnc2c1O (centres undefined)	-6	99*
COc1ccccc1-n1c(CSc2ccccc2[N+](=O)[O-])n[nH]c1=S	1	.
CS(=O)(=O)N(CC(=O)Nc1ccccc1C(N)=O)c1ccc(I)cc1	0	1
Cn1c(SCC(=O)O)nnc1-c1ccc(NC(=O)c2ccccc2Cl)cc1	85*	1
COc1cccc(/C=C2/N=C(c3ccccc3)OC2=O)c1	-8	6
CC1=NN(c2ccc(S(N)(=O)=O)cc2)C(=O)/C1=C/c1ccc(O)cc1	1	27
O=[N+]([O-])c1cc(Br)c2nsnc2c1Br	-6	30
O=C(NCc1cccc(Cl)c1)c1cc2n(n1)CCCN(Cc1ccc(Cl)cc1)C2=O	12	64*
Cc1nn(-c2ccccc2)cc1C=Nn1c(-c2ccncc2)n[nH]c1=S	-2	.
N#Cc1ccc(CN2CCCC(c3nc(-c4cccnc4)n[nH]3)C2)cc1 (centres undefined)	6	-12
Cc1ccc(CNC(=O)c2ccc3c(c2)N(C)C2CCCCN2C3=O)cc1 (centres undefined)	-1	-10
COc1ccc(C)cc1N1CCN(C(=O)CCc2ccccc2)C(C)C1=O (centres undefined)	-3	-7
CCOC(=O)C1=C(C)c2ccccc2N(C(=O)OC)C1(C)C(=O)OCC (centres undefined)	78*	41
Cc1cc(C)c2c(c1)C1C=CCC1C(c1ccc(C(=O)O)cc1)N2 (centres undefined)	-1	74*
NC(=O)C1CCN(C(=O)c2ccccc2NC(=O)c2cccc(I)c2)CC1	2	-4
O=C(COc1ccc2c(c1)OC(=Cc1ccc3c(c1)OCO3)C2=O)OCc1ccccc1	-3	-13
Cc1ccccc1C(=O)N1CCc2c(c(-c3nc(-c4cccc(F)c4)no3)nn2C)C1	-6	0
CCOc1cc(N2CCOCC2)c(OCC)cc1N	-6	53*
N#Cc1c(SCC(=O)c2ccc(Cl)s2)sc2c(O)cc(=O)[nH]c12	.	63*
Cc1ccccc1-n1[nH]c(C)c(C=Nc2ccc([N+](=O)[O-])cc2)c1=O	4	11
CC(=O)Nc1ccccc1/C=C/c1ccc2c(C)ccc(O)c2n1	-5	12
CC(=O)N1CCC2(CC1)N=C(c1ccccc1O)CC(c1ccc(C(C)C)cc1)N2 (centres undefined)	-5	7
CC1=CC(=O)C(C(C)C)=C/C1=N\OC(=O)c1cccc(Br)c1	-4	i
SMILES	Pf apPOL inh	mHTT CaM bind
CC(C)C1C(=O)N(Cc2cn(CCC3OCCO3)nn2)CCS(=O)(=O)N1Cc1ccc(-c2ccc(F)cc2)cc1 (centres undefined)	-7	53*
CC(C)N(Cc1ccccc1)c1ncnc(N)c1[N+](=O)[O-]	0	8
CC(C)(C)n1nc2c(c1NC(=O)c1c(F)cccc1Cl)CSC2	0	26
COc1ccccc1Cc1noc(C2CN(Cc3ccc(Cl)cc3)C2)n1	-9	27
CCn1c(N2CCC(C(=O)Nc3cc(OC)c(OC)c(OC)c3)CC2)cc(=O)n(C)c1=O	2	62*
NNc1ccc2c(Cl)cc(Cl)c(O)c2n1	-5	100*
O=C(Nc1cccc(Cl)c1)c1cc(-c2ccc(Cl)cc2)on1	-2	-1
O=C1NC(=S)N/C1=C/c1ccc(-c2ccc3c(c2)C(=O)NC3=O)o1	.	55*
CC1CCN(C(=O)C2c3ccccc3CCN2CC(=O)Nc2ccc(Cl)cc2)CC1 (centres undefined)	-4	62*
O=[N+]([O-])c1ccc(Nc2c[nH]c3ccccc23)cc1	1	89*
OCCCn1c(-c2ccc(Br)cc2)csc1=Nc1ccccc1	5	59*
Cn1c(SCC(=O)c2ccccc2)nnc1-c1ccc(NC(=O)c2ccccc2Cl)cc1	-5	16
COc1ccccc1NC(=O)c1c(NCc2sccc2C)sc2c1CCC2	-20	56*
O=C(O)c1cccc(N=Cc2cc(Cl)cc([N+](=O)[O-])c2O)c1	2	9
CC(=O)N1CCN(c2ccc(NC(=O)COc3ccc(Cl)cc3Cl)cc2)CC1	-16	50*
COc1cccc(C(=O)NC(c2ccccc2)c2cc(Cl)c3cccnc3c2O)c1 (centres undefined)	2	54*
Cn1nc(C(=O)N2CCc3nc4cc(-c5ccccc5)[nH]n4c(=O)c3C2)c2ccccc21	19	50
CC1CCCN(c2cc(NCCCC(=O)O)c3c4c(onc24)-c2ccccc2C3=O)C1 (centres undefined)	0	77*
NNC(=O)c1ccc(N2CCCC2=O)cc1	-4	-2
CC1=N/C(=C\c2ccc([N+](=O)[O-])cc2)C(=O)N1c1ccc(Br)cc1	-7	11
O=C(CN1CCOCC1)N1N=C(c2ccc(F)cc2)CC1c1ccccc1F (centres undefined)	-4	14
O=C(NC1CCCc2ccccc21)C1CCN(S(=O)(=O)N2CCCCCC2)CC1 (centres undefined)	-6	-3
O=C(C1=CN(c2ccc(F)cc2)c2cc(F)ccc2S1(=O)=O)N1CCOCC1	0	1
O=C1CCC(OCc2ccccc2)CCN1CC[C@@H](Sc1ccccc1)c1ccccc1 (some centres undefined)	2	80*
Cc1ccc(-c2nc(N)sc2-c2ccccc2)cc1	-3	33
SMILES	Pf apPOL inh	mHTT CaM bind
COc1cc(-c2cc3ccccn3c2)cc(OC)c1OC	0	61*
Cc1ccc2oc(=O)c(C=C(O)c3ccco3)nc2c1	10	2
COc1ccc(NC(=O)c2c(NC(=O)c3cccnc3)sc3c2CCC3)cc1	2	0
C=CSc1sc(Cl)c(N2CCC3(CC2)OCCO3)c1[N+](=O)[O-]	5	67*
O=C(CSc1nccn1-c1ccccc1)Nc1cc(C(F)(F)F)ccc1Cl	-8	13
COC(=O)[C@@H]1N2C(=O)[C@@H](NC(=O)C(C)Oc3ccccc3)[C@H]2SC1(C)C (some centres undefined)	-7	66*
CC(=O)Nc1cccc(N2CC(C(=O)Nc3cccc(F)c3)CC2=O)c1 (centres undefined)	-1	9
COc1ccc(C2=C(Nc3ccc(C(N)=O)cc3)c3ccccc3C2=O)cc1	-1	38
Cc1ccc(S(=O)(=O)N2CCC(CN3CCCCCC3)CC2)cc1F	-3	2
COc1ccc(OC)c(CNC(=O)C2c3ccccc3CCN2C(=O)C2CC2)c1 (centres undefined)	-1	15
CCNS(=O)(=O)c1cc(-c2nn(C)c(=O)c3ccccc23)ccc1C	19	1
Cc1cccc(NS(=O)(=O)c2ccc3nc(-c4ccccc4)[nH]c3c2)c1	-10	-4
CC(=O)N1N=C(c2ccccc2)CC1c1ccccc1[N+](=O)[O-] (centres undefined)	-35	0
O=C(COc1ccc(Cl)cc1)NCCSc1c[nH]c2ccccc12	-6	17
Cc1cc(=O)n2[nH]c(C)c(-c3ccc(Cl)cc3)c2n1	-7	-3
c1ccc(-c2nnc(-c3ccccn3)nc2-c2ccccc2)cc1	-2	44
COc1ccccc1-c1nc(Cn2cccc(S(=O)(=O)N3CCCC3)c2=O)no1	-5	-2
CC(=O)NCc1csc(C2CCN(C(=O)c3cc(C)ccc3C)CC2)n1	1	22
CC(C)OC(=O)c1nc2ccccc2nc1Nc1ccccc1	1	20
